Source: PubChem
Shown are actives, neighbours in structure and some others; about 6% of the full set was active somewhere.
BCR signal inh: blocks chronic active B-cell receptor signaling; ABC-DLBCL IkBa-CBG/CBR reporter, luminescence ratio, 4 h; Potency, µM (doses to about 46.1 µM), for the others: at the highest dose activity change, negative = inhibition, most hits filed as inhibitors; 340,000 compounds, 0.05% hits; active = well fitted inhibition curve with a large enough effect in the signal ratio, with a control signal flat, not every such curve was filed as active; inconclusive = small, poorly fitted or top-dose-only effect, or effect the other way, or a change in a side signal; the % refers to the signal ratio;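 also: potency is read from the fitted curve at half-maximal effect; plate controls were basal doxycycline-induced cells for no effect and cells given 10 µM MG132 for full effect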
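TMD8 ABC-DLBCL cells carrying doxycycline-inducible green luciferase fused to IkappaBalpha plus unfused red luciferase were exposed to compounds (up to 46 uM) for 4 hrs at 37C. Activity came from the overlap-corrected green/red luminescence ratio.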
D3 antag: D3 dopamine receptor (human) antagonism; D3R cells, DiscoveRx beta-arrestin luminescence, antagonist mode; active compounds read low; max response, negative = inhibition, %; 360,000 compounds, 2.5% hits; in the data active = max response below about -50%; inconclusive = no clear call, values can overlap the other calls; also: % is scaled to controls: 0 for no effect and ±100 for the full control effect
Target sequence (P35462 whole entry, looked up): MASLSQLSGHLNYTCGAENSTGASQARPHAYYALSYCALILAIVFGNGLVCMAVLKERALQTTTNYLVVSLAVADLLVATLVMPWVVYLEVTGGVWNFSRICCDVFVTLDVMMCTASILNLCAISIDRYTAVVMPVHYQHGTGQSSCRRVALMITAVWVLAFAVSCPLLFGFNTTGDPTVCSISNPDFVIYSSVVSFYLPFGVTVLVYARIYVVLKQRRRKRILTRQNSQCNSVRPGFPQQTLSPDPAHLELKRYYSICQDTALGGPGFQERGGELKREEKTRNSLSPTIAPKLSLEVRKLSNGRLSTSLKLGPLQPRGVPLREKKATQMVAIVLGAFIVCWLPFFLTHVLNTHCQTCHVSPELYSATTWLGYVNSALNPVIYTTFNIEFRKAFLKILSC
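Cells plated overnight at 1500 cells/well, then exposed to library compounds with dopamine controls for 90 minutes at 37 degrees C. DiscoveRx reagent added for 30–60 minutes at room temperature; luminescence read, quantitative HTS format.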
D1 agonist: human D1 receptor agonism; P21728; HEK293 T-REx D1 cells, calcium flux, agonist mode; activation, % at 2 µM; 360,000 compounds, 1% hits; AID 504660; in the data active = activation above about 30%; also: 0% is about no effect
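Inducible HEK293 T-REx D1 cells, force-coupled to calcium signalling, were plated at 4000 cells/well with tetracycline and held overnight at 30 C. After no-wash calcium dye loading, compound-evoked calcium rise over 180 s flagged agonists.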
D1 antag: human D1 dopamine receptor antagonism | HEK293 TREx D1 cells, calcium flux, dopamine EC80; active compounds read low | AID 504652 | 360,000 compounds, 3.2% hits | P21728 | activity change, negative = inhibition, % at 10 µM; in the data active = activity change below about -30%; also: % is scaled to controls: 0 for no effect and ±100 for the full control effect
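Tetracycline-induced HEK293 T-REx cells with force-coupled D1 receptor were loaded with a no-wash calcium dye. Compound was added after a 10 s baseline and read kinetically for 180 s; EC80 dopamine was then added and calcium flux followed another 180 s.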
D3 ag: agonists of human D3 dopamine receptor. P35462. D3R DiscoveRx beta-arrestin cells, luminescence, 90 min. max activation, %. 410,000 compounds, 0.58% hits; in the data active = max activation above about 30%; also: 0% is about no effect
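Agonist mode: compounds and dopamine controls were applied to plated cells for 90 min at 37 degrees C after an overnight attachment at 1500 cells/well. Luminescent read-out followed 30 - 60 minutes at room temperature with DiscoveRx detection reagent.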
D1 PAM: human D1 dopamine receptor positive modulation; P21728; HEK293 TREx D1 cells, calcium flux, dopamine EC20 potentiation; potentiation, % at 10 µM; 360,000 compounds, 0.036% hits; AID 504651; in the data active = potentiation above about 30%; also: 0% is about no effect
* = called active by the depositor; ? = inconclusive; . = not tested or not shown.

SMILES | BCR signal inh | D3 antag | D1 agonist | D1 antag | D3 ag | D1 PAM
COc1cccc(NC(=O)CN2C(=O)NC3(CCCC3)C2=O)c1 | 5% | 6 | 3 | -2 | -4 | 4
O=C(c1cccs1)N1CCC(N2CCN(c3ccccc3)CC2)CC1 | 2% | ? | 2 | -4 | 47* | -3
CC(=O)c1cccc(Nc2cc(C)nc3c(C)cccc23)c1 | ? | -26 | 0 | -66* | -14 | -5
COC(=O)c1nc(NC(=O)c2ccccc2Cl)n[nH]1 | ? | -60* | -2 | 9 | 6 | 9
COC(=O)c1ccc(NS(=O)(=O)c2ccc(Cl)cc2)o1 | 8% | -12 | 5 | -7 | 0 | -1
O=C(c1cc(-c2cccs2)on1)N1CCN(c2ccccc2)CC1 | ? | 14 | 5 | -38* | -3 | -10
O=C(CSc1nnc(Cc2cc(=O)[nH]c(=O)[nH]2)n1-c1ccccc1)N1CCCCC1 | -3% | 9 | 1 | 25 | 4 | 0
CCOc1ccc2nc(N(CCN(CC)CC)C(=O)c3ccc([N+](=O)[O-])cc3)sc2c1 | -8% | -4 | 3 | 15 | -1 | 1
COc1ccc(C(=O)N2CCN(C3CCN(Cc4ccccc4)CC3)CC2)cc1OC | 13% | -15 | 2 | 13 | -5 | 1
CC(C)(C)C(=O)OCc1cc(=O)n2nc(C3CCCCC3)sc2n1 | . | . | 2 | -33* | 9 | -1
CC(=O)c1c(C)[nH]c(C(=O)CN2C(=O)NC(C)(c3ccc(C)cc3)C2=O)c1C (stereo unspecified) | 0% | 19 | 33* | 9 | -2 | -6
O=c1[nH]cnc2sc3c(c12)CN(Cc1ccccc1)CC3 | 3% | 10 | -1 | -3 | 60* | 0
CCOC(=O)c1sc(Nc2nc3ccc(OC)cc3s2)cc1C | ? | 15 | 4 | -36* | 3 | -4
O=C(Cc1cccs1)N1CCN(S(=O)(=O)c2ccccc2)CC1 | 0% | -10 | 2 | 0 | -3 | -3
Cc1cc(C(=O)COC(=O)c2ccc(N)c([N+](=O)[O-])c2)c(C)n1-c1ccc2c(c1)OCO2 | ? | -11 | 7 | -25 | 0 | -4
O=C(NCc1ccccc1)c1ccc(N2CCC3(CC2)CC(c2ccc(Cl)cc2)=NO3)c([N+](=O)[O-])c1 | 11% | -63* | 1 | -10 | -23 | -5
CC(C)N(C(=O)[C@H]1CC(CC(=O)NCCC2=CCCCC2)C(=O)N2CCc3c([nH]c4ccccc34)[C@]12C)C(C)C (stereo partly specified) | 5% | -5 | . | . | -9 | .
O=C1CSC2(C(=O)N(Cc3ccccc3)c3ccccc32)N1c1ccc(Cl)cc1 (stereo unspecified) | ? | . | 7 | 4 | -7 | -8
Cc1ccc(CNC(=O)Cn2cc(S(=O)(=O)Cc3ccccc3F)c3ccccc32)cc1 | . | . | 32* | -12 | 4 | 0
CCCCCCCCCCCCCCCC[N+](C)(C)CC | -7% | 10 | 41* | -25 | -16 | -7
CCc1nc2ccc(C(=O)NCc3ccccc3C)cc2nc1CC | 0% | . | 1 | 3 | 4 | -2
CC(C)n1c(O)c(N=NC(=O)CNC(=O)Cc2ccc(Cl)cc2)c2ccccc21 | 6% | -15 | 0 | 18 | -3 | 2
OCCN1CCN(CC/C=C2/c3ccccc3CSc3ccccc32)CC1 | . | -105* | . | . | -22 | .
CCCCS(=O)(=O)c1nc(-c2ccc(Br)cc2)cc(-c2ccccc2)c1C#N | . | . | 15 | -14 | 4 | -2
Cc1ccc(C)c(S(=O)(=O)NC(C)C(=O)Nc2ccc(-c3nc4ccccc4s3)cc2)c1 (stereo unspecified) | 9% | 44 | 6 | 0 | 51* | -1
OC1CN=C2CCCc3c2n(c2ccc(Cl)cc32)C1 (stereo unspecified) | -1% | -77* | 3 | 2 | -15 | -2
CC1=C(C(=O)N2CCN(c3cccc(Cl)c3)CC2)C2(CCCCC2)OC1=O | . | . | 0 | 2 | -16 | -1
